From PubChem
Hits are enriched below; roughly 7.9% of the tested compounds scored in any of these assays.
HT1080NT lethal – kills 2HG-producing HT-1080-NT fibrosarcoma cells; Potency, µM (series often up to 46.1 µM), for the others: at the top dose activity, negative = less viability, hits mostly cytotoxic; HT-1080-NT fibrosarcoma viability, CellTiter-Glo ATP luminescence, 48 h; 360,000 tested, 1.6% active;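 also: NT is the 2HG producing partner of a matched IDH1 knockdown line; 0% = DMSO-treated cells and -100% = media-only wells without cells; nearly all actives have a fitted effect of over 55% in size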
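Viability of the 2HG-overproducing fibrosarcoma line after 48 hours of compound exposure at 37 degrees C was determined by luminescence with CellTiter-Glo, and concentration-effect curves were then fitted and categorized.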
SW480 rereplic – inducers of DNA re-replication in SW480 colon cancer cells; SW480 DNA re-replication, Hoechst DNA content imaging, 48 h; Potency, µM (titrated, usually from 46.1 µM), without a hit: top-dose re-replication activation, most hits filed as activators; 340,000 tested, 1.8% active; AID 624297; also: % of control where 0% means no effect; nearly all actives have a fitted effect of over 55% in size
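Cells (250 per well) received 23 nL compound or DMSO by pin tool and were kept 48 hr at 37 C, 5% CO2. Nuclei were then stained with Hoechst for 40 min and scanned for DNA content.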
KB-3-1 tox – KB-3-1 parental cell cytotoxicity | KB-3-1 viability, CellTiter-Glo ATP luminescence, 72 h | Potency, µM (titrated, usually from 46.1 µM), most hits filed as cytotoxic | 400,000 tested, 1.4% active; also: % is scaled to controls: 0 for no effect and ±100 for the full control effect; nearly all actives have a fitted effect of over 60% in size
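Using CellTiter-Glo luminescence, growth of non-resistant KB-3-1 adenocarcinoma cells is assessed 72 h after pin-tool compound addition at 37 °C. Normalized responses across the concentration series yield fitted curves.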
MCF10A rerep – DNA re-replication induction in MCF 10a cells; MCF 10A DNA re-replication, Hoechst nuclear intensity, 48 h; Potency, µM (doses to about 46.1 µM), inactives show top-dose activity, positive = re-replication, most hits filed as activators; 350,000 tested, 2.9% active; AID 624296; also: % of control where 0% means no effect; nearly all actives have a fitted effect of over 50% in size
KB-V1 cytotox – kills drug-selected multidrug resistant KB-V1 cells; 400,000 tested, 3.4% active; KB-V1 MDR cells viability, CellTiter-Glo, 72 h; AID 1347076; Potency, µM (doses to about 46.1 µM), hits mostly cytotoxic; also: % is scaled to controls: 0 for no effect and ±100 for the full control effect; nearly all actives have a fitted effect of over 60% in size
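Potencies derive from concentration-effect curves fitted to normalized luminescence (CellTiter-Glo) of KB-V1 cells treated for 72 h at 37 degrees C in phenol-red-free DMEM containing 10% FBS.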
HT1080 IDH1KD tx – toxicity to HT-1080 IDH1 knockdown cells (counter line); HT-1080 IDH1 knockdown viability, ATP luminescence, 48 h; Potency, µM (doses to about 46.1 µM), inactives show at the highest dose activity, negative = toxicity, hits mostly cytotoxic; 360,000 tested, 2% active;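 also: 0% = DMSO wells and -100% = cell-free medium wells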
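Assay cells: HT-1080 with IDH1 knockdown, 750 per well, RPMI/5% FBS. Exposure: 48 h at 37 °C following 2 h pre-incubation. Read: CellTiter-Glo luminescence; fitted concentration-response, curve class assigned.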
Starred values were filed as active, the others as inactive; i = inactive; ? = inconclusive; . = no result shown; [ ] = dose if it differs, or a comment. Calls follow the shape of the dose curve; as a rule, active = well fitted curve in the direction sought with a large enough effect; inconclusive = small, poorly fitted or top-dose-only effect, or another doubt; inactive = no such curve, though single readings can be large; an effect the other way counts as inactive or inconclusive. Potency is read from the fitted curve at half-maximal effect.

SMILES	HT1080NT lethal	SW480 rereplic	KB-3-1 tox	MCF10A rerep	KB-V1 cytotox	HT1080 IDH1KD tx
COc1ccc(Cl)cc1NC(=O)CN(C)C(=O)c1cccc(S(=O)(=O)N2CCN(C)CC2)c1	6.0%	0.1%	i	10.7%	20.6µM*	0.4%
O=[N+]([O-])c1ccc(NN=Cc2cccc([N+](=O)[O-])c2)cc1	?	25.3%	i	23.1µM*	i	?
CCn1c2ccccc2c2cc(/C=N/NC(=O)c3ccccc3C)ccc21	14.6µM*	13µM*	20.6µM*	4.61µM*	5.17µM*	20.6µM*
CCc1ccccc1NC(=O)CC(NCc1ccccc1)C(=O)O (stereo not given)	1.0%	-7.9%	i	-2.6%	i	0.2%
CCCCCCCCCCOC(=O)Cn1c(COc2ccccc2C)[n+](C)c2ccccc21	23.1µM*	?	?	?	i	11.6µM*
CCOC(=O)n1ccc(C(=O)Nc2ccccc2F)n1	15.2%	-16.0%	i	3.7%	i	9.1%
CC(C)C(=O)NC(c1ccccc1)c1cc([N+](=O)[O-])c2cccnc2c1O (stereo not given)	?	?	?	?	?	16.4µM*
CCn1ncc(Br)c1C(=O)Nc1ccccc1C(=O)OC	0.5%	1.8%	20.6µM*	2.8%	?	2.3%
Cc1ccc(/C=N\Nc2cn[nH]c(=O)c2Cl)cc1	0.8%	-1.8%	7.08µM*	-2.0%	?	-10.3%
Cn1cnc([N+](=O)[O-])c1Oc1ccccc1	-12.5%	-0.5%	i	?	i	-15.2%
O=C(N(c1ccccc1)c1ccccc1)N(c1ccccc1)c1ccccc1	-1.6%	?	i	?	?	-28.5%
COc1cc(N/N=C(\C)c2ccc(N)cc2)nc(-c2ccccc2)n1	-1.6%	3.1%	i	18.4µM*	i	-24.8%
CN(C)C(=O)[C@H]1C[C@H]1[C@@H](O)[C@H](CO)NC(=O)[C@H](COCc1ccccc1)NC(=O)OC(C)(C)C	3.0%	8.3%	i	1.6%	i	-0.6%
COc1ccc(CNCCC(c2ccc(OC)cc2)c2ccccc2OC)cc1 (stereo not given)	14.6µM*	?	?	?	?	20.6µM*
COC(=O)c1ccc(NC(=S)NNC(=O)CC(C)C)cc1	6.7%	-1.0%	i	-3.5%	i	9.4%
N#C/C(=C\c1cccnc1)C(=O)Nc1cccc2ccccc12	?	?	i	?	i	20.6µM*
C/C(=N/NC(=O)C1CCN(S(=O)(=O)c2ccc(C)cc2)CC1)c1cccc([N+](=O)[O-])c1	9.9%	-2.4%	i	3.7%	23.1µM*	-3.1%
CCN1/C(=C/c2ccc3cc(C)ccc3[n+]2CC)Sc2ccc3sccc3c21	?	26.2%	2.59µM*	5.5%	i	0.92µM*
COc1ccc(NC(=O)C2CCC(CNc3c(N4CCOCC4)c(=O)c3=O)CC2)cc1Cl (stereo not given)	4.1%	3.2%	i	0.7%	i	0.0%
Cc1cccc(NC(=O)CSc2nc3ccccc3nc2N2CCCC2)c1	-27.4%	25.1%	?	20.6µM*	?	?
COc1ccc(CCNC(=O)CN(c2cc([N+](=O)[O-])ccc2OC)S(C)(=O)=O)cc1	7.4%	-2.7%	i	-10.3%	i	?
CC(C)OC(=O)CSc1nnc(-c2cccnc2)n1Cc1ccccc1	2.9%	-0.5%	i	0.2%	20.6µM*	-1.2%
O=C1NC(c2ccc3c(c2)OCO3)Nc2ccccc21 (stereo not given)	?	?	?	?	?	5.3%[9.24 µM]
OC[C@H]1O[C@H](OC[C@H]2O[C@H](OC[C@H]3O[C@H](O[C@]4(CO)O[C@H](CO)[C@@H](O)[C@@H]4O)[C@H](O)[C@@H](O)[C@@H]3O)[C@H](O)[C@@H](O)[C@H]2O)[C@H](O)[C@@H](O)[C@H]1O	1.8%	36.1%	i	-20.7%	i	4.8%
Cc1ccn2c(=O)nc(SCC(=O)c3ccccc3)nc2c1	-0.1%	-6.3%	i	0.7%	i	1.6%
SMILES	HT1080NT lethal	SW480 rereplic	KB-3-1 tox	MCF10A rerep	KB-V1 cytotox	HT1080 IDH1KD tx
O=C(CNC(=O)c1ccco1)N=Nc1c(O)n(CCc2ccccc2)c2ccccc12	4.11µM*	1.84µM*	1.3µM*	?	3.66µM*	1.84µM*
Nc1cccc2c(O)cccc12	-19.2%	-1.8%	?	13.5%	?	-16.0%
CC(=O)Nc1cccc(-c2ccnc3c2CC(C)(C(=O)NCCc2ccccc2)O3)c1 (stereo not given)	?	.	4.11µM*	.	?	?
CC(=O)OC(C=C(C)C)C/C(C)=C/COc1c2ccoc2cc2oc(=O)ccc12 (stereo not given)	0.0%	-37.7%[9.22 µM]	i	-12.3%	i	-1.9%
CCC(C(=O)N1CCN(c2cc(Cl)ccc2C)CC1)n1nc(C)n2c(cc3occc32)c1=O (stereo not given)	.	.	10.3µM*	.	10.3µM*	.
CCOc1ccc(-n2cc(-c3ccccc3)c3c(N4CCOCC4)ncnc32)cc1	?	1.9%	i	?	i	?
O=C(Nc1cccnc1)c1ccco1	-27.7%	2.0%	i	25.1%	i	?
Cc1ccc(C2NC(=O)c3ccccc3N2)s1 (stereo not given)	?	20.6µM*	4.61µM*	?	7.31µM*	14.6µM*
CN(C)CCCNC(=O)CC1C[C@H](C(=O)N2CCCCC2)[C@@]2(CCc3ccccc3)c3[nH]c4ccccc4c3CCN2C1=O (stereo not given in full)	6.6%	-6.2%	i	-3.0%	i	8.7%
CCN1/C(=C\c2ccc3cc(C)ccc3[n+]2CC)Sc2cc(C)c(C)cc21	16.4µM*	1.5%	?	?	i	.
COc1ccccc1NC(=O)C1=C(C)N(c2ccccc2)C(=S)NC1c1cccc(C(F)(F)F)c1 (stereo not given)	?	25.1%	?	15.8%	8.2µM*	?
CCCOc1ccc(CCCN=C(N)N)cc1Cl	?	21.3%	20.6µM*	?	i	20.6µM*
Cc1nnc(NC(=O)c2sc3nc(-c4cccs4)cc(C(F)(F)F)c3c2N)s1	-22.9%	3.7%	i	?	13µM*	-4.6%
O=C(Nc1ccc2c(c1)OCCO2)c1cccc(S(=O)(=O)N2CCOCC2)c1	8.5%	6.0%	i	3.6%	20.6µM*	0.3%
COc1ccccc1OCCn1cc(/C=C(\C#N)C(=O)NCc2cccs2)c2ccccc21	-1.1%	-14.3%	i	-5.6%	18.4µM*	-0.7%
CCS(=O)(=O)Nc1ccc(Cc2ccc(NS(=O)(=O)CC)cc2)cc1	-28.6%	-10.7%	i	3.8%	i	-17.3%
CC(Sc1nnc(Cc2cccs2)n1C1CCCCC1)C(=O)NCc1ccco1 (stereo not given)	9.2%	-6.4%	i	?	i	7.5%
COc1cc(N(C)C)ccc1/C=C/c1ccnc2ccccc12	.	.	i	.	?	.
Cc1cc(Cl)ccc1OC(C)C(=O)N1CCCN(C(=O)C(C)Oc2ccc(Cl)cc2C)CC1 (stereo not given)	18.4µM*	?	13µM*	?	?	20.6µM*
